Data on 16 compounds can be found in PubChem BioAssay (NCATS).

Inconclusive results are not listed. Activity calls are given as the source filed them. Calls come from the whole dose curve; as a rule, active = well fitted inhibition curve with a large enough effect; inconclusive = small, poorly fitted or top-dose-only effect, or effect the other way; inactive = flat fitted curve, though single readings scatter.
% is set by controls: 0 for no effect and ±100 for the full control effect; potency is the fitted concentration of half-maximal effect.

A short description of this experiment: Quantitative high throughput screen for delayed death inhibitors of the malarial parasite plastid, 48 hour incubation (AID 488752). Note: nearly all actives have a fitted effect of over 65% in size. As to conditions: Plasmodium falciparum growth; series mostly up to 28.7 µM; activity change, negative = inhibition: at the top concentration. The source says:
NIH Molecular Libraries Probe Production Network [MLPCN]
NIH Chemical Genomics Center [NCGC]
Assay Provider: David Fidock and Eric Ekland, Columbia University
The goal of this screen is to discover new antimalarial compounds that act by inhibiting the development of the apicoplast in the malarial parasite Plasmodium falciparum. The biochemical processes that make this organelle essential for erythrocytic stage parasites are not well understood. However, antibiotics, such as azithromycin and tetracycline, which target the apicoplast translational machinery, have a potent antimalarial effect.
We have developed a cell-based assay that measures parasite growth based on the expression of an integrated copy of a firefly luciferase reporter. To detect small molecules that cause this 'delayed death' phenotype, erythrocytes infected with the luciferase-expressing parasites were incubated with compounds for either one or two generations, corresponding to 48 and 96 hours, respectively. Compounds that inhibit parasite growth in the second generation, but not the first, should be enriched in antimalarials that target the apicoplast. Growth inhibition is detected by a decrease in luciferase activity
Four microliters of culture medium (RPMI 1640 with 0.5% w/v Albumax (GIBCO), 24 mM sodium bicarbonate and 10 ug/mL gentamycin) were dispensed by a Multi-drop Combi into white solid 1536-well plates (Grenier) and 23 nL compound was added by a pin tool. Four microliters of infected erythrocytes (2% hematocrit, 0.1% parasitemia final concentration) in culture medium were dispensed and the plates incubated for 48 hours at 37 C in 5% CO2. Two microliters of luciferase detection reagent was added and luminescence was detected by a ViewLux (PerkinElmer) reader
For the compound `C=CCN1CCC2(C)c3cc(O)ccc3CC1C2C` (stereo unspecified), the “activity change, negative = inhibition” value was -20.4% (inactive).
The same measure, in the same setting: next, `CN1CCN(c2ccc3ccccc3n2)CC1`: 22.4% (inactive); `CC(C)NCC(O)COc1cccc2ccccc12` (stereo unspecified): -26.1% (inactive); `C[N+]1(C)CCc2cc3c(cc2C1C1OC(=O)c2c1ccc1c2OCO1)OCO3` (stereo unspecified): -2.13% (inactive).
With `CN1CCc2cc(O)cc3c2C1Cc1ccc(O)c(O)c1-3` (stereo unspecified), the Potency was 18.5 µM (active).
As for `COc1ccc(CCN)cc1O`, the “activity change, negative = inhibition” value is -13.6% (inactive).
In the case of `CN1CCc2cccc3c2C1Cc1ccc(O)c(O)c1-3` (stereo unspecified), the Potency is 3.7 µM (active).
For `COc1cc(CCN)ccc1O`, the “activity change, negative = inhibition” value was 5.75% (inactive).
On the same count and under the same terms, next, `CP(=O)(O)CCCN`: 15.6% (inactive); `COc1ccc2[nH]cc(CCN(C)C)c2c1`: -0.016% (inactive).
The same measure, in the same setting: next, `N#CC(C#N)=Cc1ccc([N+](=O)[O-])c(O)c1`: 17.6% (inactive); `O=[N+]([O-])c1ccc(O[C@@H]2O[C@H](CO)[C@@H](O)[C@H](O)[C@H]2F)c([N+](=O)[O-])c1`: -26.8% (inactive); `N[C@@H](Cn1cc(I)c(=O)[nH]c1=O)C(=O)O`: -15.9% (inactive).
Still for that read-out and setting: then `N[C@H](CCCCCP(=O)(O)O)C(=O)O`, with -1.61% (inactive).
With `CC(=O)OCC1=C(C(=O)[O-])N2C(=O)[C@@H](NC(=O)CCC[C@@H](N)C(=O)[O-])[C@H]2SC1.[Zn+2]`, the “activity change, negative = inhibition” value was -12.3% (inactive).
In the case of `N#C/C(=C\c1ccc(O)c(O)c1)C(=O)NCCCNC(=O)/C(C#N)=C/c1ccc(O)c(O)c1`, the Potency is 10.4 µM (active).
